LmPK inh – LmPK (Leishmania mexicana) enzyme inhibition. Q27686. purified LmPK, Kinase-Glo ATP luminescence, 1 h. Potency, µM (top dose mostly 57.5 µM), usual class: inhibitors. actives 0.37% (n = 290,000)
Target sequence (Q27686 whole entry, looked up): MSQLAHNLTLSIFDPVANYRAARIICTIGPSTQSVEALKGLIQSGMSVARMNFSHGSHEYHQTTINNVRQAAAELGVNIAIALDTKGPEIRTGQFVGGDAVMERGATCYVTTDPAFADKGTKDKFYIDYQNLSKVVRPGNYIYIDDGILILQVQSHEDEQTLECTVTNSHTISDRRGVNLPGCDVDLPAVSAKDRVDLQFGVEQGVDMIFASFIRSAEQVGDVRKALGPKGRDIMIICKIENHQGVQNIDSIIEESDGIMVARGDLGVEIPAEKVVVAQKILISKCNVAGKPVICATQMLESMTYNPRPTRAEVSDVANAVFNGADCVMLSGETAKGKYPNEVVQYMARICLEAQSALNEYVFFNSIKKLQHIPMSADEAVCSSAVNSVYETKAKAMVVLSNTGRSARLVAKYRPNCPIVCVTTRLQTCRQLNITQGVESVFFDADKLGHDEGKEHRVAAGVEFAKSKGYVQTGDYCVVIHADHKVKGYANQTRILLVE
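Purified LmPK (0.1 nM) converted ADP (0.1 mM) to ATP with PEP (0.5 mM) in imidazole buffer pH 7.2 with KCl and MgCl2, 1 h at room temperature. ATP was read by Kinase-Glo luminescence; data normalized to uninhibited and no-enzyme controls.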
Cycloheximide cs – affects cycloheximide protein synthesis inhibition readout, counter-screen; cell reporter, cycloheximide protein synthesis inhibition counterscreen; max response, %; actives 12% (n = 300,000); AID 2314; in the data active means max response mostly above about 13%, no sharp cut-off; inactive means mostly below about 14%; further: read at 38.3 µM for the half of the compounds with a filed dose
Pf growth 48h – P. falciparum growth inhibition at 48 hours (one generation). P. falciparum luciferase growth in erythrocytes, 48 h. Potency, µM (doses to about 28.7 µM), usual class: inhibitors. actives 5.9% (n = 310,000). AID 504832
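Growth was read as firefly luciferase luminescence after a 48 h, 37 C, 5% CO2 exposure of compounds to reporter-bearing P. falciparum cultures (0.1% parasitemia, 2% hematocrit final) in Albumax-supplemented RPMI 1640.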
Pf growth 96h – P. falciparum growth inhibition at 96 hours. P. falciparum luciferase reporter growth, 96 h. Potency, µM (titrated, usually from 28.7 µM), hits mostly inhibitors. actives 6.9% (n = 320,000). AID 504834
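Parasite growth measured via integrated firefly luciferase reporter in P. falciparum. Infected erythrocytes at 2% hematocrit, 0.05% parasitemia final were treated 96 hours at 37 C under 5% CO2, and luminescence was read.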
Shiga toxin inh – inhibitors of Shiga toxin in Vero cells; actives 9.2% (n = 290,000); Vero cells, Shiga toxin protein synthesis inhibition reporter; AID 2315; inhibition, % at 38.7 µM; in the data active means inhibition mostly above about 28%, no sharp cut-off; inactive means mostly below about 43%
Hits are given with their value; . = inactive; ? = inconclusive; / = no result shown; ! = repeats disagree; [ ] = dose if it differs, or a comment. Shown are actives, neighbours in structure and some others; about 22% of the full set was active somewhere. Unless noted, the call rests on the fitted dose curve; in most records, active means well fitted inhibition curve with a large enough effect; inconclusive means small, poorly fitted or top-dose-only effect, or another doubt; inactive means no such curve, though single readings can be large or run the other way.

SMILES | LmPK inh | Cycloheximide cs | Pf growth 48h | Pf growth 96h | Shiga toxin inh
Cc1ccc([N+](=O)[O-])cc1N=C(c1cccc([N+](=O)[O-])c1)N1CCOCC1 | . | . | ? | ? | .
CSCc1ccc(C(=O)NC(C)c2cnn(-c3ccccn3)c2C)o1 (stereo not drawn) | . | 24 | . | ? | 48
O=c1c2c([nH]c3ccccc13)C(=C1CCCC1)CC2 | . | . | 13µM | . | .
CCSC1=C(C#N)C(c2cccs2)C(C(=O)OC)=C(C)N1 (stereo not drawn) | . | . | / | . | .
COc1ccc(C(=O)NC(C)c2ccc(-n3ccnc3)cc2)cc1S(=O)(=O)N1CCOCC1 (stereo not drawn) | / | / | . | . | /
Cc1ccc(NC(=O)C2=C(O)CCn3c2nc2ccccc23)cc1 | . | 21.9 | / | ? | .
CCC(=O)N(c1ccc(C(=O)O)cc1)c1nc(-c2ccc(OC)cc2)c(C)s1 | . | . | ? | . | .
O=C1NC[C@@H](Cc2ccc(O)cc2)N(CCc2cccc3ccccc23)C1=O | . | . | ? | ? | .
CC(C)(C)C(=O)OCOP(=O)(COCCn1cnc2c(N)ncnc21)OCOC(=O)C(C)(C)C | / | / | 15.1µM | 6.75µM | /
O=c1[nH]c(=O)n([C@@H]2C[C@H](O)[C@H](CO)O2)cc1I | / | / | . | . | /
COCC(C)N=C1NN=C(c2c[nH]c3ccccc23)CS1 (stereo not drawn) | . | 64 | . | . | 53
COC(=O)c1ccc(Cn2cnc3ccccc3c2=O)cc1 | . | . | . | ? | .
Cc1cc(C)cc(NC(=O)Cn2cc3c(n2)CCCCC3)c1 | . | . | / | ? | .
O=C(Nc1ccccc1)Nc1ccc(Br)cc1F | . | 30.5 | . | 0.37µM | 110.2
Cc1cnc([N+](=O)[O-])n1CCOC(=O)NC(=O)c1ccccc1Cl | . | . | . | . | .
Cc1ccc(N(CCC#N)C(=O)COC(=O)C2=COCCO2)cc1 | / | / | ? | . | /
ONc1cccnc1-n1nc(C(F)(F)F)cc1C(F)(F)F | . | . | ? | ? | .
CC(=O)OCC(NC(=O)C(CCCCNC(=O)OCc1ccccc1)NC(=O)OC(C)(C)C)C1OC(n2cc(C)c(=O)[nH]c2=O)C(OC(C)=O)C1OC(C)=O (stereo not drawn) | / | . | / | / | .
O=C(Nc1ccc2[nH]ncc2c1)c1ccccc1 | . | 22 | . | . | .
O=C(COC(=O)CSc1ccc(Cl)cc1)NCCc1ccccc1 | / | / | . | . | /
CCc1ccccc1-n1nnnc1SCC(=O)Nc1cc(C)on1 | . | . | . | 9.3µM | .
COc1ccc(NC(=O)c2ccco2)cc1NC(=O)c1c(OC)cccc1OC | . | . | . | 2.33µM | .
COC(=O)CC/C(O)=C1\C(=O)CC(C)(C)CC1=NCCc1nc2ccccc2[nH]1 | . | . | . | ? | .
COc1ccccc1C1C(C(C)=O)=C(O)C(=O)N1c1ccc(O)cc1 (stereo not drawn) | . | . | . | . | .
COC(=O)Cn1c(C)nc2c(sc3nc(C)cc(C)c32)c1=O | . | 49 | . | . | 111
SMILES | LmPK inh | Cycloheximide cs | Pf growth 48h | Pf growth 96h | Shiga toxin inh
O=C(NCC(c1ccco1)N1CCN(c2ccccc2F)CC1)OCc1ccccc1 (stereo not drawn) | . | 21 | ? | ? | .
Cc1noc(C)c1C(=O)N1CCC(C(=O)c2ccc(F)cc2F)CC1 | . | . | . | . | .
CC(C)Cn1cc(C(=O)NCC2CCCO2)c2c3ccccc3n(C)c2c1=O (stereo not drawn) | . | . | 13µM | . | .
Cc1cnc(C(=O)OC(C(=O)c2c[nH]c3ccccc23)c2ccccc2)cn1 (stereo not drawn) | / | / | . | . | /
Cc1cc(C)cc(Nc2ccc(C(=O)O)cc2[N+](=O)[O-])c1 | . | . | . | . | .
Clc1ccc(-c2ccn[nH]2)cc1 | .[11.5 µM] | 53 | . | ? | 147
Cc1ccc(C(=O)NCC(=O)OC(C)C(=O)Nc2ccc(N(C)C)cc2)cc1C (stereo not drawn) | . | . | . | . | .
CC(C)(C)c1ccc(SCCc2ccccn2)cc1 | . | 40.1 | . | . | 88.5
COC(=O)[C@@H](NC(=O)O[C@H]1C(=O)c2ccc(OC)cc2O[C@@H]1c1ccc2c(c1)OCO2)C(C)C | . | 23 | . | . | .
Cc1nn(Cc2ccccc2)c(Cl)c1/C=C/C(=O)OCC(=O)N1CCCC1=O | . | . | . | ? | .
COC(=O)CCNC(=O)c1ccc2nc(Cc3ccc(OC)c(OC)c3)oc2c1 | . | 23.9 | . | ? | 29.0
Cn1c(Sc2nc3ccccc3n2C)nc2ccccc21 | . | . | / | . | .
Cn1cc([N+](=O)[O-])c(C(=O)Nc2ccc3nc(-c4ccccc4)[nH]c3c2)n1 | . | 41.7 | ? | . | 46.7
COc1ccc(C(=O)Nc2nc3nccc(-c4ccccc4)n3n2)cc1 | . | . | . | ? | .
CC1CCN(C2=C(NS(=O)(=O)c3ccc(Cl)cc3)C(=O)c3ccccc3C2=O)CC1 | . | 22 | 7.4µM | 1.5µM | 85
CCc1c(C)nc2ncnn2c1N1CCC(C(=O)Nc2ccc(C)cc2)CC1 | . | . | ? | 12µM | .
CCc1nnc(NC(=O)/C=C/c2cccs2)s1 | . | 17 | . | . | .
Cc1ccc(-n2c(O)c(/C=N/Nc3ccc(S(=O)(=O)N4CCOCC4)cc3[N+](=O)[O-])c3ccccc3c2=O)c(C)c1 | . | . | 10µM | 2.9µM | .
Nc1c(C(=O)OCC2CCCO2)c2nc3ccccc3nc2n1Cc1cccs1 (stereo not drawn) | . | . | ? | 3.7µM | .
Cc1ccc(C(CCNC(C)c2cccs2)c2ccco2)cc1 (stereo not drawn) | . | . | 10µM | ? | .
CCOC(=O)Nc1cc(C(=O)OCC)c(C)nc1C | . | . | . | . | .
CC1CCC2C(=O)N(c3ccc(C(=O)NCc4ccccc4)cc3)C(=O)C2C1 (stereo not drawn) | . | . | . | . | .
Cc1c(Cl)ccc2c1NC(=O)[C@]21[C@@H]2C(=O)N(Cc3ccccc3)C(=O)[C@@H]2[C@@H]2CCCN21 | . | . | ? | / | .
O=C(CSc1nc2ccccc2o1)NCc1ccc2c(c1)OCO2 | . | 15 | . | . | 27
Cc1cccc(OCC(=O)Nc2ccc3c(c2)nc(CCN2CCN(c4ccccn4)CC2)n3C)c1 | . | . | ? | ? | .
CC(=O)c1sc(NC(=O)c2ccccc2C)nc1C | . | 47 | . | . | .
CNc1cc([N+](=O)[O-])ccc1N/C=C/C(=O)c1cccs1 | . | 33 | ? | . | 107
COc1ccc2oc(=O)c(C(=O)Nc3ccccc3C)cc2c1 | . | 34 | . | . | /
Cc1ccc(OC(=O)c2cccc([N+](=O)[O-])c2)c(-n2nc3ccccc3n2)c1 | . | 27 | . | . | .
Cc1c(C)n2c(SCC(=O)N3CC(C)OC(C)C3)nnc2[nH]c1=O (stereo not drawn) | / | / | ? | 5.2µM | /

Bioassay records deposited in PubChem BioAssay by National Center for Advancing Translational Sciences (NCATS).
